# Sampled rows, rich in hits. Any-hit rate of the full collection: about 1.3%.
# BJeLR viability = BJeLR cell viability loss; BJeLR (HRASV12) viability, CellTiter-Glo ATP luminescence, 48 h; inhibition, % (no concentration beside the values); 0.17% of 300,000 active; AID 1554; in the data active = inhibition above about 50%; inconclusive = no clear call, values can overlap the other calls
# Rv3671c inh = inhibits the M. tuberculosis serine protease Rv3671c | 0.048% of 320,000 active | inhibition, % at 5.96 µM | P9WHR9 | AID 2606; in the data active = inhibition above about 38%;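 note: extracellular domain of Rv3671c used as enzyme; 0% = enzyme with DMSO and 100% = no enzyme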
# FadD28 FP inh = inhibitors of Mycobacterium tuberculosis FadD28 bisubstrate binding | FadD28 bisubstrate probe binding, fluorescence polarization | 0.22% of 360,000 active | inhibition, % at 12.5 µM; in the data active = inhibition above about 8.5%, passing the limit was not always enough; inconclusive = no clear call, values can overlap the other calls
# RecA splice inh = inhibitors of M. tuberculosis RecA intein splicing; P9WHJ3; cell-free RecA intein splicing, fluorescence; inhibition, % (concentration not given with the values); 0.75% of 290,000 active; in the data active = inhibition above about 30%; inconclusive = no clear call, values can overlap the other calls;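 note: 0% = vehicle wells and 100% = reference inhibitor control wells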
# PrP 5UTR inh = inhibition of PrP 5' UTR reporter expression. cell-based PrP 5' UTR mRNA reporter, plate reader. 0.35% of 340,000 active. inhibition, % (concentration not given with the values); in the data active = inhibition above about 52%; note: 0 = median of the neutral control wells
# Mtb UGM inh = inhibitors of M. tuberculosis UDP-galactopyranose mutase. inhibition, % at 10 µM. AID 504406. purified UGM, fluorescence polarization probe displacement. 0.06% of 320,000 active. P9WIQ1; in the data active = inhibition above about 10%, passing the limit was not always enough; inconclusive = no clear call, values can overlap the other calls
# Target sequence (P9WIQ1 whole entry, looked up): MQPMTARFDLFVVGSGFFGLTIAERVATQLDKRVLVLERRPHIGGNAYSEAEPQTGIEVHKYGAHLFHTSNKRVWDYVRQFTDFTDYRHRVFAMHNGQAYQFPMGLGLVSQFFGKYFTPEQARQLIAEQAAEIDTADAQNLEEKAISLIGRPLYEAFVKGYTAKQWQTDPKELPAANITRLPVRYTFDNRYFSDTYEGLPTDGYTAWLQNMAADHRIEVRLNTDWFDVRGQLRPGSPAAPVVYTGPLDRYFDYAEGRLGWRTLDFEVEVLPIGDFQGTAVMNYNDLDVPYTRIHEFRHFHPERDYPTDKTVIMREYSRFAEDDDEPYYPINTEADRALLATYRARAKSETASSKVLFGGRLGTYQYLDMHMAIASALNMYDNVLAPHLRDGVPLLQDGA
# PrP 5UTR single = prion 5' UTR mRNA inhibition, cherry-pick retest | AID 504592 | inhibition, % at 2.5 µM | shares compounds with PrP 5UTR inh | 48% of 1,100 active | cell-based prion protein 5' UTR reporter, plate reader; in the data active = inhibition above about 54%; inconclusive = no clear call, values can overlap the other calls
# * = called active by the depositor; u = inconclusive; x = no result given.
SMILES,BJeLR viability,Rv3671c inh,FadD28 FP inh,RecA splice inh,PrP 5UTR inh,Mtb UGM inh,PrP 5UTR single
Cc1c2c(=O)n(-c3nc4ccccc4s3)nc-2cc(O)n1Cc1ccccc1,x,x,u,x,64.8*,x,34.8
COc1ccc(S(=O)(=O)O)cc1P(=O)(c1ccccc1)c1ccccc1,-1.4,0.1,-5.5,-1.7,-18.4,-0.3,x
CCOC(=O)C1=C(O)/C(=C/c2ccc(-c3ccccc3C(=O)O)o2)SC1=Nc1ccc(C)cc1,x,x,-1.6,x,x,x,x
C/C(=N\NC(N)=O)c1ccccc1,-0.3,2.4,-4.0,-3.8,72.3*,3.0,-7.0
O=C(Nc1cccc(-c2ccc(N3CCCCC3)nn2)c1)C(F)(F)F,4.1,-7.5,-0.4,-1.4,75.0*,-1.6,67.6*
Fc1cccc(Cc2c(-c3ccco3)nc3c(Cl)cc(C(F)(F)F)cn23)c1,x,x,-0.3,x,x,x,x
O=C(c1ccccc1)c1c[nH]cc1-c1ccccc1,0.9,-3.1,-4.2,0.3,-29.6,-4.0,x
COC(=O)c1ccc(Oc2cc(C)nc(-n3nc(C)cc3C)n2)cc1,42.5,-10.0,-0.7,1.6,59.0*,-1.1,89.0*
COC(=O)c1sc2ncn(CC(=O)NCCc3ccc(OC)c(OC)c3)c(=O)c2c1C,-10.1,9.0,-1.5,0.7,20.8,-0.7,x
O=c1c2ccccc2oc2ccc(C#CC3(O)CCCCC3)cc12,-3.6,-13.9,-4.9,0.5,37.2,-1.2,x
CS(=O)(=O)N1CCN(c2ncnc3c2cnn3-c2ccccc2)CC1,-6.3,3.4,1.4,2.0,55.3*,1.7,-28.0
CCCCN(C=O)c1c(CC)nc2c(OCc3ccc(Cl)cc3)cccn12,x,x,-6.5,x,x,x,x
CCN(CC)c1ccc2c(cc1=O)[C@@H](NC)CCc1cc(OC)c(OC)c(OC)c1-2,56.0*,-5.0,0.1,1.1,80.3*,2.8,81.5*
COc1ccc(C(=O)N/N=C/c2ccc(N(C)c3ccccc3)cc2)cc1,1.3,3.5,3.9,-19.4,x,-0.2,x
COc1ccc2c(c1OC)c(=O)n1c3ccc(OC(C)C(=O)NCCN4CCOCC4)cc3c3ccnc2c31 (configuration not stated),7.8,-6.7,-5.8,-174.2,-30.3,0.2,x
CC(=O)OC(C)(C)/C=C/C(=O)C(C)(O)C1[C@H](O)C[C@@]2(C)C3CC=C4C(CC[C@@H](O)C4(C)C)[C@]3(CO)C(=O)C[C@]12C (some centres not stated),26.0,6.4,1.4,1.4,80.7*,0.4,90.0*
O=C(N/N=C/c1cc2c(cc1Br)OCO2)c1cccnc1,2.1,6.9,-3.0,-0.7,62.2*,2.2,-14.1
Cc1cc2nc(C3CCCCC3)c(Cc3ccccc3)n2c(C)c1Br,x,x,-4.7,x,x,x,x
CC1=C(C(=O)N(C(C)C)C(C)C)CC(CC(=O)NCCCCc2ccccc2)C(=O)N1Cc1ccc(C(C)(C)C)cc1 (configuration not stated),x,x,-1.2,x,x,x,x
Cc1nnc(SCc2ccccc2CSc2nnc(C)s2)s1,-2.8,1.0,-4.7,1.7,60.1*,-0.9,13.9
CN(C)c1ccc2c(c1)OC(N)=C(C#N)C2c1cccc(F)c1 (configuration not stated),10.4,-7.5,-0.4,-10.1,66.0*,-0.7,90.3*
O=C(OCCNC(=O)c1cc2ccccc2oc1=O)c1cccnc1,-6.4,5.6,0.0,-0.3,65.8*,-1.8,10.1
CCN(CC)S(=O)(=O)c1ccc(N2CCOCC2)c(NC(=O)c2cc(-c3ccccn3)nc3ccccc23)c1,7.7,x,-0.4,6.2,66.5*,x,23.8
CCN(C(=O)c1cc2cc(OC)ccc2oc1=O)c1ccccc1,9.6,-3.5,1.7,-1.0,66.9*,-1.0,u
COc1ccc(/C=C2\COc3ccccc3C2=O)c(OC)c1,-3.0,-3.7,-2.6,0.5,-19.7,-4.0,x
SMILES,BJeLR viability,Rv3671c inh,FadD28 FP inh,RecA splice inh,PrP 5UTR inh,Mtb UGM inh,PrP 5UTR single
O=C(O)/C=C/c1ccc2ccccc2n1,2.8,2.4,-0.1,1.4,-12.1,3.5,x
O=S(=O)(Nc1ccccc1)c1ccc(-c2cnc(C3CC3)o2)cc1,36.7,4.2,0.5,5.4,-11.5,-1.0,x
O=C(N/N=C/c1ccccc1)c1[nH]c2ccc(Br)cc2c1-c1ccccc1,16.6,-15.1,-3.9,9.1,58.8*,-2.3,87.8*
Cc1ccc(Cl)cc1-c1cc(C(=O)N2CCc3ccccc3C2)[nH]n1,x,x,-0.5,x,x,x,x
COc1ccc(-c2ccc(CN3C(C(C)C)C(=O)N(Cc4cn(CCC5OCCO5)nn4)CCS3(=O)=O)cc2)cc1 (configuration not stated),x,x,-2.6,x,x,x,x
CCN(CC)C(=O)c1cccc(-c2csc(C(O)c3ccc(F)c(F)c3)n2)c1 (configuration not stated),x,x,-0.1,x,x,x,x
COc1cc2c(c(OC)c1OC)-c1ccc(SC)c(=O)cc1C(NC(=O)C(F)(F)F)CC2 (configuration not stated),x,x,-2.3,x,45.2,x,x
COCC(C)n1c(C)cc(C(=O)COC(=O)c2cccn2C)c1C (configuration not stated),x,8.2,-0.4,x,66.9*,0.2,u
CCN(CC)S(=O)(=O)c1ccc(N2CCOCC2)c(NC(=O)c2cccc3ccccc23)c1,-12.1,10.5,2.0,-2.0,-7.9,-2.5,x
CNC1CCc2cc(OC)c(OC)c(OC)c2-c2ccc(SC)c(=O)cc21 (configuration not stated),x,x,-2.8,x,46.5,x,x
Cc1cc(CNCCN(C)C)c(C)n1-c1cc(S(=O)(=O)N2CCOCC2)ccc1N1CCCC1,x,x,-2.2,x,-12.9,x,x
Cc1nn(CC(=O)NC2CCCCC2)c(C)c1[N+](=O)[O-],x,x,-1.1,x,x,x,x
CCN(CC(=O)Nc1ccccc1C(F)(F)F)C(=O)CN1C(=O)NC(C)(c2ccc3ccccc3c2)C1=O (configuration not stated),x,x,-3.2,x,-15.3,x,x
O=C(CCSc1ccc(Cl)cc1)N1CCOCC1,1.1,0.1,-2.3,-0.1,-20.9,1.2,x
COc1cc(/C=C/C(=O)OCC(=O)NCCC2=CCCCC2)cc(OC)c1OC,x,-3.0,-1.6,x,-11.0,-4.8,x
COc1ccc(N2CCN(C(=O)Cn3c(=O)[nH]c4ccccc4c3=O)CC2)cc1,-28.8,-6.3,x,0.3,x,-1.1,x
CC(=O)N(/N=C1\Sc2ccccc2C1=O)c1ccc(C)cc1C,-11.6,-26.1,0.2,1.7,57.8*,4.5,56.2*
NS(=O)(=O)c1ccc(CNC(=O)Cc2ccccc2F)cc1,18.3,-2.1,-1.5,-10.3,-23.5,-0.1,x
COC(=O)c1oc2ccc(Br)cc2c1NC(=O)CCCN1C(=O)c2ccccc2C1=O,-6.5,-4.6,0.8,1.4,56.8*,-0.3,-12.3
COc1ccc(OC)c(C2C=C(c3ccc(C)c(C)c3)Nc3nnnn32)c1 (configuration not stated),31.0,-2.5,-1.7,10.4,68.7*,-1.2,3.1
Clc1ccc(-n2ncc3c(N4CCCCCC4)ncnc32)cc1,22.0,2.6,-0.8,2.6,79.4*,2.3,69.8*
COC(=O)C12OCC34C(CC5C(C)=C(O)C(=O)CC5(C)C3C(O)C1O)OC(=O)C(OC(=O)/C=C(\C)C(C)C)C24 (configuration not stated),x,x,1.0,x,93.2*,x,92.0*

# From PubChem
